High-throughput results: PubChem, National Center for Advancing Translational Sciences (NCATS)
An excerpt weighted towards active compounds, which were near 11% of everything screened.
HPGD block – blocks human HPGD enzyme activity; purified HPGD, NADH fluorescence kinetic, PGE2 substrate; P15428; Potency, µM, most hits filed as inhibitors; 4.3% of 150,000 active
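NADH formation kinetics: reaction with 30 uM PGE2 and 1 mM NAD+ (final), 20 nM enzyme, Tris-HCl pH 8 with Tween 20, after 15 min compound preincubation at room temperature. Fluorescence change, last versus first of five reads.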
PNC assembly inh – blocks assembly of the perinucleolar compartment. PC3M PTB-GFP, PNC prevalence imaging, 16 h; active compounds read low. activity change (PNC), negative = inhibition, % at 10 µM. 3.1% of 140,000 active;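 active = readout at or below -70, meaning at least 70% loss of cells showing the perinucleolar compartment, a nuclear body marking cancer cells; inconclusive = readout between -30 and a set limit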
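Read-out is percentage of cells bearing a perinucleolar compartment, from automated 20x imaging of fixed, Hoechst-stained PC3M PTB-GFP cells. Cells were seeded 4 h, then exposed 16 h to compound (23 nl of library stock) in duplicate plates.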
ALDH1A1 inh – inhibitors of human aldehyde dehydrogenase 1A1 | Purified ALDH1A1, NADH fluorescence, propionaldehyde substrate | 7.3% of 220,000 active | AID 1030 | P00352 | Potency, µM (top dose mostly 75.3 µM), actives largely listed as inhibitors
Target sequence (P00352 whole entry, looked up): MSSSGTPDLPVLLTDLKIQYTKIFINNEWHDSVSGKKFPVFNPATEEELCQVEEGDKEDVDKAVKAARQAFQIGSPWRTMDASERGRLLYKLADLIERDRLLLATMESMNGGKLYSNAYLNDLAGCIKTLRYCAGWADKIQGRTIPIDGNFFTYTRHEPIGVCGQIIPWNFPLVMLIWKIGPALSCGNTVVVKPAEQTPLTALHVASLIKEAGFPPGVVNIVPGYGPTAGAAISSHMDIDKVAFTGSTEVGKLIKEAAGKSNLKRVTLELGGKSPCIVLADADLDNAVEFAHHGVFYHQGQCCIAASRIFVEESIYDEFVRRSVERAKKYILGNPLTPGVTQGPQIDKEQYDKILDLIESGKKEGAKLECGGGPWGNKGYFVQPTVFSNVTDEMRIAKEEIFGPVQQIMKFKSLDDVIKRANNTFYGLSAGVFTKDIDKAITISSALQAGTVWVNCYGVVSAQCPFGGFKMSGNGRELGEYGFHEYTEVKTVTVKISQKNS
Each line names hits and unclear results; the compound was inactive in the other large screens. Unless noted, calls come from the whole dose curve; as a rule, active = well fitted inhibition curve with a large enough effect (not every such curve was filed as active); inconclusive = small, poorly fitted or top-dose-only effect, or another doubt; inactive = no such curve, though single readings can be large or run the other way.

CCC(=O)Nc1ccc(S(=O)(=O)Nc2ccccn2)cc1	none (no result: HPGD block, PNC assembly inh)
O=C(NC1CCS(=O)(=O)C1)c1cccc(S(=O)(=O)N2CCCC2)c1 (stereo not drawn)	none (no result: HPGD block, PNC assembly inh)
CN(Cc1ccco1)c1ncncc1-c1cccc(C#N)c1	none (no result: HPGD block, PNC assembly inh)
COCC(C)N1CC(O)=C(c2nc(-c3ccc(Cl)cc3)cs2)C1=N (stereo not drawn)	none (no result: HPGD block, PNC assembly inh)
Cc1cc(=O)[nH]c(N/N=C/c2cn(CCC#N)nc2-c2ccccc2)n1	none (no result: HPGD block, PNC assembly inh)
COc1cc2c(c(OC)c1OC)-c1ccc(OC)c(=O)cc1[C@H](NC(C)=O)CC2	none (no result: PNC assembly inh)
CN(C(=O)c1cc2ccccc2oc1=O)C1(C)CCS(=O)(=O)C1 (stereo not drawn)	none (no result: HPGD block, PNC assembly inh)
Cc1ccc(CNc2oc(-c3ccco3)nc2S(=O)(=O)c2ccccc2)cc1	ALDH1A1 inh 28.2µM
COc1ccc(OC)c(-c2cc(C(=O)NCc3cccs3)no2)c1	HPGD block inconclusive, ALDH1A1 inh inconclusive
CCCCN(CCCNC(=O)CN1C(=O)COc2ccccc21)c1ccccc1	PNC assembly inh inconclusive, ALDH1A1 inh 12.6µM
S=C(Nc1ccccc1)N1CCn2c1nc1ccccc12	HPGD block 16µM
NC(N)=N/N=C/c1cccc(Cl)c1Cl	none (no result: HPGD block, PNC assembly inh)
CCCCC1=C(C(=O)OCC)C(C(=O)OCC)Oc2ccccc21 (stereo not drawn)	none (no result: PNC assembly inh)
O=C(NCc1ccc(Cl)cc1)C1CCN(S(=O)(=O)c2cc([N+](=O)[O-])ccc2Cl)CC1	ALDH1A1 inh 1.4µM
CNCC(O)Cn1c(C(F)(F)F)nc2ccccc21 (stereo not drawn)	PNC assembly inh -100
CC1Cc2nc(SCC(=O)N3CCCc4ccccc43)n(C)c(=O)c2S1 (stereo not drawn)	ALDH1A1 inh inconclusive
CCOC(=O)C(C)(C)N(Cc1cccc(C)c1)S(=O)(=O)c1cccc([N+](=O)[O-])c1	ALDH1A1 inh 18µM
O=[N+]([O-])c1ccc(Cl)cc1N1CCOCC1	none (no result: HPGD block, PNC assembly inh)
O=C(COc1ccc(Br)cc1Cl)NC(=S)N1CCc2ccccc21	HPGD block inconclusive, ALDH1A1 inh inconclusive
CCOC(=O)Nc1ccc(C)cc1C	none
Nc1c(NCc2ccccc2)c2ccccc2oc1=O	HPGD block inconclusive, ALDH1A1 inh 22.4µM
CCN1CCN(Cc2nc(N)nc(Nc3ccc(C)c(C)c3)n2)CC1	none
Oc1ccc(Br)cc1/C=N/Nc1nc(N2CCCCC2)nc(N2CCOCC2)n1	none (no result: HPGD block, PNC assembly inh)
O=C(NN1C(=O)C2C3C=CC(O3)C2C1=O)c1cccc(O)c1 (stereo not drawn)	ALDH1A1 inh 20µM
CCc1cc2c3c(c1)C(C)CC(C)(C)N3C(=O)C2=O (stereo not drawn)	ALDH1A1 inh 0.32µM
CCC(C)Sc1cc(C(F)(F)F)c(C(=O)Nc2ccc(Cl)cc2)cn1 (stereo not drawn)	none (no result: HPGD block, PNC assembly inh)
Nc1nn(-c2ccccc2)c(N)c1N=Nc1ccccc1F	HPGD block 12.6µM, PNC assembly inh inconclusive
Cc1cc(C)cc(NC(=O)Cn2nnc3ccccc3c2=O)c1	none (no result: HPGD block, PNC assembly inh)
O=C(O)CSc1nc2ccccc2c(=O)[nH]1	none
C/C=C1/C(=O)C[C@@H]2[C@H]3CCC4=CC(=O)CC[C@]4(C)[C@@H]3CC[C@]12C	none (no result: HPGD block, PNC assembly inh)
COC(=O)c1c(C)nc(C)c(C(=O)OC)c1-c1ccc(OC)c(OC)c1	none (no result: HPGD block, PNC assembly inh)
C=C(C)C1Cc2c(ccc(C(=O)O)c2O)O1 (stereo not drawn)	none (no result: PNC assembly inh)
CCCn1c2ccccc2c2nc3ccccc3nc21	PNC assembly inh inconclusive
O=C(N/N=C/c1cccc([N+](=O)[O-])c1)c1ccc(COc2ccccc2-c2ccccc2)cc1	none
COc1ccc2c(OC)cc(-c3ccccc3)nc2c1	ALDH1A1 inh inconclusive
COC(=O)c1cn(C)c2ccc(S(=O)(=O)N3CCCC3)cc2c1=O	HPGD block 8.9µM, PNC assembly inh -109, ALDH1A1 inh inconclusive
CC(C)CN1CCC2(CC1)CCN(C(=O)c1ccco1)CC2	none (no result: PNC assembly inh)
CCCCN(C(=O)/C=C/c1ccco1)c1c(N)n(Cc2ccccc2)c(=O)[nH]c1=O	none (no result: HPGD block, PNC assembly inh)
Cc1cccc(C(=O)NN2C(=O)C3C(c4ccccc4)C=CC(c4ccccc4)C3C2=O)c1 (stereo not drawn)	none
CCC(=O)N1CCCc2cc(S(=O)(=O)N3CCN(c4ccccc4F)CC3)ccc21	ALDH1A1 inh 14.1µM
CC(C)Cc1nnc(NC(=O)CSc2nc(O)c(-c3ccccc3)c(=O)[nH]2)s1	none (no result: HPGD block, PNC assembly inh)
Cc1cccc(NC2=C(NCCO)C(=O)c3ccccc3C2=O)c1	ALDH1A1 inh 25.1µM
COc1ccccc1Oc1ccc(N/C=C/C(=O)C(C)(C)C)cc1	none (no result: HPGD block, PNC assembly inh)
COc1ccc(OC)c(/C=N/n2c(-c3n[nH]c4c3CCC4)n[nH]c2=S)c1	none (no result: HPGD block, PNC assembly inh)
C=CCn1c(SCC(=O)N2CCCC2)nc2scc(-c3cccs3)c2c1=O	ALDH1A1 inh inconclusive
O=C(N/N=C/c1ccc(O)c(O)c1O)/C(=C/c1ccc([N+](=O)[O-])cc1)NC(=O)c1ccccc1	HPGD block 25.1µM, ALDH1A1 inh 10µM
COC(=O)c1[nH]c2ccc(F)cc2c1NC(=O)CCN1CCN(Cc2ccc3c(c2)OCO3)CC1	HPGD block inconclusive, ALDH1A1 inh inconclusive
NCCc1nnc(SCC(N)=O)o1	none
CCC(C)NC(=S)N1CCN(C)CC1 (stereo not drawn)	ALDH1A1 inh 22µM (no result: HPGD block, PNC assembly inh)
COc1ccc(C(=O)N/C(=C\c2ccc3c(c2)OCO3)C(=O)NCCc2nc3ccccc3[nH]2)cc1	ALDH1A1 inh inconclusive
CCSC1=C(C#N)C(c2ccccc2OC)CC(=O)N1 (stereo not drawn)	ALDH1A1 inh inconclusive
COC(=O)C(c1ccc(OC)c(OC)c1)C1c2ccccc2C=C(C)N1C(=O)OC (stereo not drawn)	none (no result: PNC assembly inh)
Cc1ccc(Sc2ccc(N)cn2)cc1	none (no result: HPGD block, PNC assembly inh)
COc1ccc(-n2cnnc2SCc2ncc(-c3ccccc3)o2)cc1	none
CCOC(=O)C1CCN(C(=O)CSc2ccc(Cl)cc2)CC1	PNC assembly inh -100
COc1ccc(CCN2C(=O)CC(NC34CC5CC(CC(C5)C3)C4)C2=O)cc1OC (stereo not drawn)	ALDH1A1 inh 10µM (no result: HPGD block, PNC assembly inh)
N#Cc1nc(-c2ccco2)oc1NCCCN1CCOCC1	HPGD block inconclusive, ALDH1A1 inh inconclusive
N#Cc1c(-c2ccc(F)cc2)cc(-c2ccccc2)nc1SCC(=O)NCC(=O)O	ALDH1A1 inh 8.91µM (no result: HPGD block, PNC assembly inh)
O=C1c2ccccc2C(=O)C12OC2c1ccc(Cl)cc1 (stereo not drawn)	ALDH1A1 inh 0.79µM
COCCNC(=O)C(c1ccccc1F)N(C(=O)C(=O)NC1CCCC1)C1CCCCC1 (stereo not drawn)	none (no result: HPGD block, PNC assembly inh)
COc1cc(/C=N/NS(=O)(=O)c2ccccc2)ccc1OS(=O)(=O)c1ccc(C)cc1	PNC assembly inh inconclusive, ALDH1A1 inh 7.9µM
CN(C)CCCn1cnc2cc(Cl)c(Cl)cc21	none (no result: PNC assembly inh)
CC1=NN(/C(=N\c2nnc(C)s2)Nc2ccc(C(C)(C)C)cc2)[C@H](c2ccc(C)cc2)S1	ALDH1A1 inh inconclusive
CC1(C)[C@H]2CC[C@]1(C)[C@@H](OC(=O)C[N+]1(C)CCOCC1)C2	none (no result: HPGD block, PNC assembly inh)
COc1ccc(Cl)cc1NC(=O)CNc1ccccc1CN(C)C1CCCCC1	ALDH1A1 inh 8.91µM (no result: HPGD block, PNC assembly inh)
Cc1ccc(Cl)cc1-c1ccc(C=Nc2ccc(N3CCOCC3)cc2)o1	HPGD block inconclusive, ALDH1A1 inh 10µM
